# The campaign covered roughly 66,000 compounds. About 960 (1.5%) showed an effect of 50% or more. The sample as a whole holds a higher share of strong results than the screen did.
# Test system: Trypanosoma brucei
# Assay: Trypanosoma brucei 72 hour study
# Type: functional, organism-based
# Parameters: scale not given: in the data most compounds retested in dose-response had high values
structure (smiles),measurement,setting,value
CCOc1ccccc1-c1cc(N)[nH]n1.Cl,Percent Effect,"30.3 µM, […]",-3.53%
CC(C)NC(=O)C1CN(Cc2ccc(F)cc2)CC12CCOCC2.O=C(O)C(F)(F)F (stereo not drawn),Percent Effect,"30 µM, 30.03 µM",-12.09%
CCC(C)(COc1ncccc1Cl)NCC(=O)NCC(C)C (stereo not drawn),Percent Effect,"30 µM, 30.03 µM",-31.89%
CCC1=N[C@@]2(CC[C@@H]3CN(CC4CC4)C[C@@H]32)C(=O)N1CC1CC1.O=C(O)C(F)(F)F,Percent Effect,"30 µM, 30.03 µM",-23.62%
COc1ccnc(N2CCCN(C(=O)Cc3ccc(C)s3)CC2)n1,Percent Effect,10 µM,-47.83%
Cc1cccc(CNC2CC3(CCN(CCO)CC3)c3ccccc32)n1.O=C(O)C(F)(F)F.O=C(O)C(F)(F)F (stereo not drawn),Percent Effect,"30.3 µM, […]",13.54%
Cn1ncc2c1C(COCC1CC1)CN(C(=O)c1cscn1)C2.O=C(O)C(F)(F)F (stereo not drawn),Percent Effect,"30 µM, 30.03 µM",21.88%
Cn1cc(CN2CCn3cc(CNC(=O)c4cccn4C)nc3C2)cn1.O=C(O)C(F)(F)F,Percent Effect,"30 µM, 30.03 µM",21.81%
N#Cc1cccnc1N1CCC(C2CCCCCN2C(=O)C2CC2)CC1 (stereo not drawn),Percent Effect,"30.3 µM, […]",53.48%
N#Cc1cccnc1N1CCC(C2CCCCCN2C(N)=O)CC1 (stereo not drawn),Percent Effect,"30.3 µM, […]",5.33%
CC(=O)N1CCCCCC1C1CCN(c2ncccc2C#N)CC1 (stereo not drawn),Percent Effect,"30.3 µM, […]",13.42%
Cn1cnnc1-c1ccnc(NCc2ccccc2)c1,Percent Effect,"30.3 µM, […]",5.527%
Cn1nccc1CN1CCOC(c2ccc(-c3cncnc3)cn2)C1 (stereo not drawn),Percent Effect,"30.3 µM, […]",1.674%
Br.Cn1nccc1CN1CCOC(c2cccc(-c3cncnc3)n2)C1 (stereo not drawn),Percent Effect,"30.3 µM, […]",-1.234%
Cn1nccc1CN1CCOC(c2cccc(Nc3ccccn3)n2)C1 (stereo not drawn),Percent Effect,"30.3 µM, […]",100.5%
NC(=O)c1cc(NC(=O)N2CCOCC2)ccc1F,Percent Effect,"30 µM, 30.03 µM",-9.926%
NC(=O)c1cc(NC(=O)N2CCCCCC2)ccc1F,Percent Effect,"30 µM, 30.03 µM",-43.72%
O=C(Nc1ccc(F)c(Br)c1)N1CCCC1,Percent Effect,"30 µM, 30.03 µM",97.43%
CC(C)CN1CCC2(C=C(C(=O)N(C)C)c3ccccc32)CC1.O=C(O)C(F)(F)F,Percent Effect,"30.3 µM, […]",-83.33%
Cc1ccc(CN2CCn3cc(CNC(=O)c4cnn(C)c4)nc3C2)s1.O=C(O)C(F)(F)F,Percent Effect,"30 µM, 30.03 µM",-34.09%
CC(C)C(=O)N1CCC2(CC1)COCCN2Cc1ccc(F)cc1.O=C(O)C(F)(F)F,Percent Effect,"30 µM, 30.03 µM",21.09%
Cc1cc2c(=O)n3c(nc2s1)CCN(Cc1cncn1C)CC3.Cl,Percent Effect,"30.3 µM, […]",6.762%
CCNC(=O)NC(=O)CNc1cc(C#N)ccc1OCC,Percent Effect,"30.3 µM, […]",-6.445%
same,Percent Effect,"10 mM, 10 mM as filed; unlikely as a test dose",-44.56%
CCCNC(=O)CNc1cc(C#N)ccc1OCC,Percent Effect,"30 µM, 30.03 µM",58.39%
CCOc1ccc(C#N)cc1NCC(=O)OC,Percent Effect,"30.3 µM, […]",-4.293%
same,Percent Effect,"10 mM, 10 mM as filed; unlikely as a test dose",-28.98%
CC(C)c1nc(CN(C)C(=O)C(O)c2ccc(Cl)cc2)cs1 (stereo not drawn),Percent Effect,"30 µM, 30.03 µM",3.875%
CNC(=O)CN(C)C(=O)Cc1csc(C(C)C)n1,Percent Effect,"30 µM, 30.03 µM",70.2%
CC(C)C[C@@H](N)C(=O)N(C)Cc1csc(C(C)C)n1,Percent Effect,"30 µM, 30.03 µM",100.6%
CC(C)c1nc(CN(C)C(=O)c2ccc3c(c2)OCO3)cs1,Percent Effect,"30 µM, 30.03 µM",56.82%
CC(C)c1nc(CN(C)C(=O)[C@H](N)Cc2ccc(Cl)cc2)cs1,Percent Effect,"30 µM, 30.03 µM",-3.528%
CCN(CC)C(=O)Cc1csc(C(C)C)n1,Percent Effect,"30 µM, 30.03 µM",-85.89%
CC(C)c1nc(CN(C)C(=O)CCc2ccc3c(c2)OCO3)cs1,Percent Effect,"30 µM, 30.03 µM",12.36%
CC(C)c1nc(CN(C)C(=O)c2ccc3c(c2)OCC(=O)N3)cs1,Percent Effect,"30 µM, 30.03 µM",17.57%
CCN(CC(=O)NC)C(=O)Cc1csc(C(C)C)n1,Percent Effect,"30 µM, 30.03 µM",-25.08%
Cc1cccc(CN2C(=O)CO[C@@H]3CN(C4CCOCC4)C[C@H]32)c1.O=C(O)C(F)(F)F,Percent Effect,"30 µM, 30.03 µM",-46.8%
O=C(O)C(F)(F)F.O=C(c1ccco1)N1C[C@H]2CCCN(CC3CC3)[C@H]2C1,Percent Effect,"30 µM, 30.03 µM",-18.48%
CCN(C)c1ncnc2c1CCN(Cc1ccc(F)cc1)CC2.O=C(O)C(F)(F)F.O=C(O)C(F)(F)F,Percent Effect,"30 µM, 30.03 µM",0%
CC(=O)N1CCOCC2(CN(Cc3ccc(C)o3)CCO2)C1.O=C(O)C(F)(F)F (stereo not drawn),Percent Effect,"30 µM, 30.03 µM",0.2271%
COCCCC1(CO)CCCN(CCc2ccccc2)C1 (stereo not drawn),Percent Effect,"30 µM, 30.03 µM",60.85%
COCCCC1(CO)CCCN(CCc2ccccn2)C1 (stereo not drawn),Percent Effect,"30 µM, 30.03 µM",-19.7%
COCCC1(CO)CCCN(CCCc2ccccc2)C1 (stereo not drawn),Percent Effect,"30 µM, 30.03 µM",-35.64%
COCCn1c(=O)n(C)c(=O)c2ccc(C3CCC(CN)CC3)nc21.Cl (stereo not drawn),Percent Effect,"30.3 µM, […]",8.357%
COc1cccc(CNC(Cc2cccs2)c2nc(C)c(C)s2)c1OC.Cl (stereo not drawn),Percent Effect,"30.3 µM, […]",-32.09%
CCc1ccc2nc(C)cc(C(=O)NC[C@@H]3CCNC[C@H]3O)c2c1,Percent Effect,"30 µM, 30.03 µM",-34.49%
CCc1ccc2nc(C)cc(C(=O)N[C@@H]3CNC[C@H]3O)c2c1,Percent Effect,"30 µM, 30.03 µM",-69.69%
CCc1ccc2nc(C)cc(C(=O)N[C@@H]3CCCNC3)c2c1,Percent Effect,"30 µM, 30.03 µM",86.43%
CCS(=O)(=O)N1CCCC2(COCCN(c3ccccn3)C2)C1.O=C(O)C(F)(F)F (stereo not drawn),Percent Effect,"30 µM, 30.03 µM",-23.72%
Cc1nn(C)c(Cl)c1CNCc1cccnc1N1CCOCC1.Cl,Percent Effect,"30 µM, 30.03 µM",16.35%
COC(=O)Cn1c(C)cc(=O)c2cc(F)ccc21,Percent Effect,"30.3 µM, […]",-56.52%
COCCn1cncc1CN1CCCC(C)(c2ccccc2)C1 (stereo not drawn),Percent Effect,"30 µM, 30.03 µM",-43.69%
CC1(c2ccccc2)CCCN(Cc2cncn2C2CC2)C1 (stereo not drawn),Percent Effect,"30 µM, 30.03 µM",-39.24%
CC1(c2ccccc2)CCCN(Cc2cncn2C2CCCC2)C1 (stereo not drawn),Percent Effect,"30 µM, 30.03 µM",102.5%
Cn1ccc(C(=O)N2CCCCC2c2cc(CCO)[nH]n2)n1 (stereo not drawn),Percent Effect,"30.3 µM, […]",-16.55%
O=C(Cc1cccs1)N1C[C@H]2CN(CC3CCCO3)CC[C@H]2C1.O=C(O)C(F)(F)F (stereo partly drawn),Percent Effect,"30 µM, 30.03 µM",-6.249%
COC(=O)c1cc(C(=O)N2CCOC(C)(C)C2)n(-c2ccccc2)n1,Percent Effect,"30.3 µM, […]",6.059%
Cc1nc(C)n(CC2CCCN2CC(=O)NCCc2ccsc2)n1 (stereo not drawn),Percent Effect,"30 µM, 30.03 µM",-16.47%
CN1CCN(c2ccc(S(N)(=O)=O)cc2C#N)Cc2ccccc21,Percent Effect,"30.3 µM, […]",-63.54%
CC(=O)N1CCC(n2ccc(-c3cnc(NCC(C)C)nc3)n2)CC1,Percent Effect,"30.3 µM, […]",77.59%
CC(=O)N1CCC(n2ccc(-c3cnc(N4CCOCC4)nc3)n2)CC1,Percent Effect,"30.3 µM, […]",26%
CC[C@H](C)Nc1ncc(-c2ccn(C3CCN(C(C)=O)CC3)n2)cn1,Percent Effect,"30.3 µM, […]",-5.339%
CC(C)n1c(=O)nc2n1C(=O)N(c1ccc(Br)cc1)C2,Percent Effect,"30 µM, 30.03 µM",-31.4%
N#Cc1cccc(CN2C[C@H](NC(=O)C3CC3)[C@H]3OCCC[C@H]32)c1.O=C(O)C(F)(F)F,Percent Effect,"30.3 µM, […]",-35.12%
CC(=O)N1CCCC2(CCC(=O)N2Cc2cccnc2)C1.O=C(O)C(F)(F)F (stereo not drawn),Percent Effect,"30.3 µM, […]",1.324%
COCCCN1Cc2cccc(NC(=O)c3cc(F)cc(F)c3)c2C1,Percent Effect,"30 µM, 30.03 µM",34.67%
COCCCN1Cc2cccc(NC(=O)c3ccccc3Cl)c2C1,Percent Effect,"30 µM, 30.03 µM",7.9%
COCCCN1Cc2cccc(NC(=O)c3cc(F)ccc3F)c2C1,Percent Effect,"30 µM, 30.03 µM",52.37%
CN1CCN(C2COC3(CCN(Cc4cccs4)CC3)C2)CC1.O=C(O)C(F)(F)F.O=C(O)C(F)(F)F (stereo not drawn),Percent Effect,"30.3 µM, […]",-470.3%
Cc1nc[nH]c1CN1C[C@@H]2CC[C@H](C1)N(C(=O)CCc1cccnc1)C2,Percent Effect,"30 µM, 30.03 µM",-21.46%
Cc1nc(CN2CC3(CCN(c4cnccn4)C3)CC2=O)cs1.O=C(O)C(F)(F)F (stereo not drawn),Percent Effect,"30 µM, 30.03 µM",-45.32%
CC(C)(C)[S+]([O-])CCNC(=O)c1csc(NC2CC2)n1 (stereo not drawn),Percent Effect,"30 µM, 30.03 µM",-59.41%
Cc1[nH]/c(=N\C(=O)c2csc(NC3CC3)n2)sc1C,Percent Effect,"30 µM, 30.03 µM",66.57%
Cc1cnc(NC(=O)c2csc(NC3CCCC3)n2)s1,Percent Effect,"30 µM, 30.03 µM",-9.891%
CCN(CC)C(=O)CCCNC(=O)c1csc(NC2CC2)n1,Percent Effect,"30 µM, 30.03 µM",-27.48%
Cc1[nH]/c(=N\C(=O)c2csc(NC3CCCC3)n2)sc1C,Percent Effect,"30 µM, 30.03 µM",95.68%
CC(=O)Nc1nc(C(=O)N2CCCC(c3cc(C)[nH]n3)C2)cs1 (stereo not drawn),Percent Effect,"30 µM, 30.03 µM",16.48%
O=C(O)C(F)(F)F.c1csc(CN2CCC3(CCOCC3COCC3CC3)CC2)n1 (stereo not drawn),Percent Effect,"30.3 µM, […]",-46.34%
C=C(C)CN1CCC(NC(=O)Nc2ccc(F)c(C(=O)NC)c2)CC1,Percent Effect,"30.3 µM, […]",-0.7134%
CC[C@@H]1N(Cc2ccc(F)cc2)CCC[C@]12CCC(=O)N2C.O=C(O)C(F)(F)F,Percent Effect,"30.3 µM, […]",-14.8%
O=C(O)C(F)(F)F.O=C(c1ccco1)N1CCC2(CCCN(c3ncccn3)C2)C1 (stereo not drawn),Percent Effect,"30.3 µM, […]",-37.47%
CC(=O)Nc1nc2c(s1)C1(CCN(C)CC1)Nc1ccccc1S2,Percent Effect,"30.3 µM, […]",83.23%
CC(=O)Nc1nc2c(s1)C(C)(C)Nc1ccccc1S2,Percent Effect,"30.3 µM, […]",-17.63%
CC(=O)Nc1nc2c(s1)C1(CCCC1)Nc1ccccc1S2,Percent Effect,"30.3 µM, […]",-6.174%
O=c1c(CN2CCOCC2)coc(O)c1CN1CCOCC1,Percent Effect,"30 µM, 30.03 µM",-17.25%
CN1CCN(c2ncc3c(=O)n(-c4cccc(F)c4)c(=O)[nH]c3n2)CC1,Percent Effect,"30 µM, 30.03 µM",11.72%
OC(CN1CCN(CC2CCCCC2)CC1)c1ccccc1 (stereo not drawn),Percent Effect,"30 µM, 30.03 µM",-15.73%
NC(CC1CCCC1)c1ccc(Oc2ccccc2)cc1 (stereo not drawn),Percent Effect,"30 µM, 30.03 µM",101.8%
Cl.NC(CC1CCCC1)c1ccccc1 (stereo not drawn),Percent Effect,"30 µM, 30.03 µM",-30.59%
COc1ccc(CN(Cc2cnc(N)nc2)CC2CCCO2)c(OC)c1.O=C(O)CC(O)(CC(=O)O)C(=O)O (stereo not drawn),Percent Effect,"30.3 µM, […]",5.653%
CCCc1cc(NC2CCc3nc(CC)nn3C2)n2ncnc2n1 (stereo not drawn),Percent Effect,"30 µM, 30.03 µM",-33.56%
Cc1cc(NC2CCc3nc(C)nn3C2)n2ncnc2n1 (stereo not drawn),Percent Effect,"30 µM, 30.03 µM",-21.45%
Cc1nc2n(n1)CC(Nc1cc(C(F)(F)F)nc3ncnn13)CC2 (stereo not drawn),Percent Effect,"30 µM, 30.03 µM",53.11%
CCCc1cc(NC2CCc3ncnn3C2)n2ncnc2n1 (stereo not drawn),Percent Effect,"30 µM, 30.03 µM",104.4%
CCCc1cc(NC2CCc3nc(C)nn3C2)n2ncnc2n1 (stereo not drawn),Percent Effect,"30 µM, 30.03 µM",-21.48%
CCc1nc2n(n1)CC(Nc1cc(C)nc3ncnn13)CC2 (stereo not drawn),Percent Effect,"30 µM, 30.03 µM",-89.04%
O=C(NC1CC1)[C@H]1C[C@H]2OCC[C@H]2N(Cc2ccc3ccccc3n2)C1.O=C(O)C(F)(F)F.O=C(O)C(F)(F)F,Percent Effect,"30.3 µM, […]",-259.7%
COC(=O)CCN(C)Cc1cc(Br)cs1,Percent Effect,"30 µM, 30.03 µM",-12.73%

# Reference: ChEMBL document CHEMBL3988442, “University of Dundee, Small-Polar-MMV Screening Library” (2021)
